Source: PubChem
ROC1-CUL1 inh: human ROC1-CUL1 E3 ligase inhibition; P62877+Q13616; in vitro K48 di-Ub FRET, acceptor:donor ratio, 45 min; inhibition, % at 10 µM; 140,000 compounds, 0.6% hits; AID 1347404; in the data active means inhibition above about 25%
Target sequence (P62877 whole entry, looked up): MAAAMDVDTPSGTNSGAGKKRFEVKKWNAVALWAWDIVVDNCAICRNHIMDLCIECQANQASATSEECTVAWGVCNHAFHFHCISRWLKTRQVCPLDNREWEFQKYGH
Target sequence (Q13616 whole entry, looked up): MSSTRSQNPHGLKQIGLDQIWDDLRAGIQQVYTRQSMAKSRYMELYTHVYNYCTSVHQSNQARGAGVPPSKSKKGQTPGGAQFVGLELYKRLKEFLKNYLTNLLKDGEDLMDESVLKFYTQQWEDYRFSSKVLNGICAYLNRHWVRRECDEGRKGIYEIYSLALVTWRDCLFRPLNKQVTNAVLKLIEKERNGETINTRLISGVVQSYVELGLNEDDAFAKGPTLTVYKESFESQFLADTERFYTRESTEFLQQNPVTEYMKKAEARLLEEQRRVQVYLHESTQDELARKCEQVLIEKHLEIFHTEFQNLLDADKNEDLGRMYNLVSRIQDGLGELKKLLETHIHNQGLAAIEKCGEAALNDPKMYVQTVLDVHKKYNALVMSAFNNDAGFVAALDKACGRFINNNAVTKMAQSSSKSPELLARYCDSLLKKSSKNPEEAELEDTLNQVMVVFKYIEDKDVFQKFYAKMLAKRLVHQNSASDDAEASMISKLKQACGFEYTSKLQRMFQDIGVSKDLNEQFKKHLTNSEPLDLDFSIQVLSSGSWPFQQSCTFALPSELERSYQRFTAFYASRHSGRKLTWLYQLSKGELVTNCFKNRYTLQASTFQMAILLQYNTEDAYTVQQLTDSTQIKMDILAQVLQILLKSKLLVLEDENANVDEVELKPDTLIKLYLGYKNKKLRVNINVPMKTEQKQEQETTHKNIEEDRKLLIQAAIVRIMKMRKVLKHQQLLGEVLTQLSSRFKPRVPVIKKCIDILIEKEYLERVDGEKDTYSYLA
An asterisk follows results filed as active. The entries come from a sample that favours hits as a whole.

Results for O=C1NN(c2ccc(Cl)c(Cl)c2)C(=O)/C1=C\c1c2ccccc2cc2ccccc12 ?
ROC1-CUL1 inh: -1.0

What do the screens show for `CCn1ccnc1CNc1nncc(-c2cccc(F)c2)n1`?
ROC1-CUL1 inh: -8.2

How did COc1cc(NS(=O)(=O)c2ccc(NC(=O)c3ccc(COc4ccc5c(c4)CCC5)o3)cc2)ncn1 do in these assays?
ROC1-CUL1 inh: -1.1

What do the screens show for `C=CCN1C(=O)NC(=O)/C(=C\c2ccc(-c3cc(Cl)ccc3Cl)o2)C1=O`?
ROC1-CUL1 inh: 97.5*

How did CCOC(=O)Cn1cc(/C=C2\C(=O)NC(=O)N(Cc3ccccc3)C2=O)c2ccccc21 do in these assays?
ROC1-CUL1 inh: 1.4

Results for O=c1[nH]cc(I)cc1I ?
ROC1-CUL1 inh: 3.0

How did Cc1cc(I)ccc1NC(=O)CSc1nnc(C)n1N do in these assays?
ROC1-CUL1 inh: -1.5

What do the screens show for `Cc1ccc(N2NC(=O)/C(=C/c3cc(Cl)ccc3O)C2=O)cc1C`?
ROC1-CUL1 inh: 12.8

What do the screens show for `CCOc1cc(/C=C2\C(=O)NN(c3ccc(Cl)cc3)C2=O)cc(I)c1O`?
ROC1-CUL1 inh: 5.6

What do the screens show for `Cc1sc(-c2c(C#N)c(N)nc3c2CCCCC3)cc1COc1ccccc1Br`?
ROC1-CUL1 inh: -0.1

Results for COc1cc2oc(=O)cc(C)c2c(OC)c1OC(C)=O ?
ROC1-CUL1 inh: 0.6

How did COc1cc(/C=C2/SC(=S)N(CC(=O)O)C2=O)ccc1OC(=O)c1ccc(C)cc1 do in these assays?
ROC1-CUL1 inh: 93.0*

How did CCCCOC(=O)NC(=O)C1C(=O)Oc2cc(N(CC)CC)ccc21 (stereo unspecified) do in these assays?
ROC1-CUL1 inh: 4.6

What do the screens show for `CCOc1cccc2c1Oc1nc(-c3ccccc3)nc(SCC(=O)Nc3ccc(F)cc3)c1C2`?
ROC1-CUL1 inh: -10.0

Results for CN(Cc1n[nH]c2c1CCCC2)C(=O)CC1C(=O)NCCN1Cc1ccoc1 (stereo unspecified) ?
ROC1-CUL1 inh: 1.8

Results for CCCCCCN1C(=O)NC(=O)/C(=C\c2ccc3c(c2)OCO3)C1=O ?
ROC1-CUL1 inh: 7.0

What do the screens show for `CCCCOc1ccc(N2C(=O)CC(N3CCN(Cc4ccc5c(c4)OCO5)CC3)C2=O)cc1` (stereo unspecified)?
ROC1-CUL1 inh: 2.3

How did O=C(N/N=C/c1c2ccccc2cc2ccccc12)C(O)c1ccccc1 (stereo unspecified) do in these assays?
ROC1-CUL1 inh: -0.7

What do the screens show for `O=C(Nc1ncc(Cc2ccccc2)s1)C(F)(F)F`?
ROC1-CUL1 inh: 11.6

How did Cc1ccc(C2C(C(=O)c3cc4ccccc4o3)C(=O)C(=O)N2c2nnc(SCc3cccc4ccccc34)s2)cc1 (stereo unspecified) do in these assays?
ROC1-CUL1 inh: -9.3

Results for COc1cc(/C=C2\C(=O)NN(c3ccccc3)C2=O)ccc1OCc1ccccc1 ?
ROC1-CUL1 inh: 13.9

How did Cc1ccc(S(=O)(=O)C(C#N)C(=S)Nc2ccc(Br)cc2)cc1 (stereo unspecified) do in these assays?
ROC1-CUL1 inh: 4.4

Results for O=C(c1ccc2c(c1)OCCO2)N1CCC2(CC1)OCCO2 ?
ROC1-CUL1 inh: -6.2

How did CC(C)C1c2c(n[nH]c2-c2ccccc2)OC(=N)C1C#N (stereo unspecified) do in these assays?
ROC1-CUL1 inh: 0.4

What do the screens show for `CCOC(=O)c1ccc(NCc2cc(Br)c(OCc3ccc(Cl)cc3Cl)c(OCC)c2)cc1`?
ROC1-CUL1 inh: -13.8

What do the screens show for `Cn1c(=O)c2nc(/C=N/O)cnc2n(C)c1=O`?
ROC1-CUL1 inh: -1.2

How did CCCOc1ccccc1/C=C1/C(=O)NN(c2ccc(I)cc2)C1=O do in these assays?
ROC1-CUL1 inh: 10.3

Results for Cc1[nH]n(-c2ccccc2)c(=O)c1C(c1cccc(OCc2ccc(Cl)cc2)c1)c1c(C)[nH]n(-c2ccccc2)c1=O ?
ROC1-CUL1 inh: 10.2

Results for COc1ccc2c(c1)-c1c(ssc1=Nc1cc(Cl)ccc1C(=O)c1ccccc1)C(C)(C)N2 ?
ROC1-CUL1 inh: 0.4

Results for Cc1ccc(/C=C/C(=O)O)o1 ?
ROC1-CUL1 inh: 34.9*

What do the screens show for `O=C1c2ccccc2C(=O)N1c1ccc2nc(SCc3cccc(Cl)c3)sc2c1`?
ROC1-CUL1 inh: -2.1

How did CC(C)(C)c1ccccc1OCC(=O)Nc1ccccc1C(N)=O do in these assays?
ROC1-CUL1 inh: -0.9

How did CCOC(=O)C1=C(C)N=c2s/c(=C/c3cc(Br)c(O)c(Br)c3)c(=O)n2C1c1ccc(Cl)cc1 (stereo unspecified) do in these assays?
ROC1-CUL1 inh: 82.6*

What do the screens show for `Cc1nnc(Cl)c2ccccc12`?
ROC1-CUL1 inh: -2.8

How did CCOc1cc(/C=C2\C(=O)NN(c3ccccc3)C2=O)ccc1OCc1c(F)cccc1Cl do in these assays?
ROC1-CUL1 inh: -7.1

Results for COc1cc(CC2=NC(=O)N(CC(=O)Nc3cccc(C)c3)C2=O)cc(Cl)c1O ?
ROC1-CUL1 inh: 3.8

How did O=[N+]([O-])c1ccc2nc(-c3ccc(Br)cc3)cn2c1 do in these assays?
ROC1-CUL1 inh: 5.4

What do the screens show for `Cn1c2ccccc2c2cc(/C=C/c3nc4ccccc4s3)ccc21`?
ROC1-CUL1 inh: 0.2

Results for Cn1ccnc1C1CCCCN1C1CCN(c2ccc(C(=O)NCCN3CCOCC3)cc2)CC1 (stereo unspecified) ?
ROC1-CUL1 inh: -0.9

How did N#Cc1c(-c2ccccc2)cc(-c2cccs2)nc1SCCN1CCOCC1 do in these assays?
ROC1-CUL1 inh: 0.5

Results for CCN(CC)C(=O)N1CCCC1=Nc1ccc(Cl)cc1 ?
ROC1-CUL1 inh: -0.6

Results for N#Cc1nc(N2CCOCC2)nc(N2CCOCC2)n1 ?
ROC1-CUL1 inh: 0.8

What do the screens show for `O=c1[nH]nnc2c1sc1nc3c(c(-c4ccco4)c12)CCc1ccccc1-3`?
ROC1-CUL1 inh: 67.1*

Results for CC(=O)Nc1ccc(N=C2CC(=NS(=O)(=O)c3cc(C)c(C)cc3C)c3ccccc3C2=O)cc1 ?
ROC1-CUL1 inh: -8.2

Results for O=C(Cn1nnnc1CN1CCOCC1)NCCc1cccc(Cl)c1 ?
ROC1-CUL1 inh: -1.9

Results for Cc1cccc(C2=NN3C(=N)/C(=C\c4ccc([N+](=O)[O-])o4)C(=O)N=C3S2)c1 ?
ROC1-CUL1 inh: 106.4*

What do the screens show for `O=C(O)c1cc(-c2ccc(CC3=NC(=O)N(Cc4ccccc4)C3=O)o2)ccc1Cl`?
ROC1-CUL1 inh: 57.7*

Results for Cc1c(Cl)cccc1N(CC(=O)N1CCN(c2cccc(Cl)c2)CC1)S(C)(=O)=O ?
ROC1-CUL1 inh: 0.0

Results for COc1nc(OC)nc(-n2cnc(S(N)(=O)=O)n2)n1 ?
ROC1-CUL1 inh: -1.5

How did NC(=O)CSc1nc(N2CCOCC2)nc(N2CCOCC2)n1 do in these assays?
ROC1-CUL1 inh: 49.7*

Results for CCC(=O)NC(Nc1c(Cl)cc(Cl)cc1Cl)C(Cl)(Cl)Cl (stereo unspecified) ?
ROC1-CUL1 inh: -3.2

Results for COc1cc(-c2c(F)c(F)c(F)c(F)c2F)nc(N)n1 ?
ROC1-CUL1 inh: 34.6*

What do the screens show for `CCCOc1ccc(/C=C2\N=C(c3ccccc3Cl)OC2=O)cc1OCC`?
ROC1-CUL1 inh: -1.1

Results for CCOC(=O)C1=C(C)N=c2s/c(=C\c3cc(Cl)ccc3O)c(=O)n2C1c1ccc(OCC)cc1 (stereo unspecified) ?
ROC1-CUL1 inh: 6.2

How did NC(=O)c1c(NC(=O)c2cc(-c3ccccc3)nc3ccccc23)sc2c1CCCCCC2 do in these assays?
ROC1-CUL1 inh: 5.6

What do the screens show for `COC(=O)/C(=C1/C(=O)N(c2ccccc2)N=C1C)C(F)(F)F`?
ROC1-CUL1 inh: 38.8*

What do the screens show for `CCOC(=O)C1=C(c2ccccc2)N=c2s/c(=C\c3ccc([N+](=O)[O-])o3)c(=O)n2C1c1cccc(OC)c1` (stereo unspecified)?
ROC1-CUL1 inh: -4.5

Results for Cc1ccc(-c2cn3c(n2)sc2cc(C(=O)NCCCN4CCCCC4)ccc23)cc1 ?
ROC1-CUL1 inh: -65.0

Results for O=C1NC(=O)N(c2ccccc2F)C(=O)/C1=C/c1cccn1-c1ccc(Br)cc1 ?
ROC1-CUL1 inh: 2.4

Results for CCc1ccc(OCc2ccc(C(=O)NC3CCCC3)cc2)cc1 ?
ROC1-CUL1 inh: 3.2

What do the screens show for `C1=C(c2ccccc2)N2C(=NN=C(c3ccccc3)C2c2ccccc2)S1` (stereo unspecified)?
ROC1-CUL1 inh: 40.9*

How did Cc1ccc2oc3ccccc3c(=O)c2c1 do in these assays?
ROC1-CUL1 inh: -4.5
